# Results from PubChem BioAssay AID1159580 (chemical genetic matrix, 2015).
# Several values for one entry are separate records, joined by “and”; a condition that tells them apart may be missing. Equal values may be shown once. Among all 5,500 compounds or so, about 2,000 (36%) were called active. About 18% were inconclusive and are not listed. No stated cut-off is given here; in the data, active means normalized growth mostly below about 0.91 (no sharp cut-off); inconclusive means no clear call, values can overlap the other calls; inactive means mostly above about 0.92. The list shows a part of the results.
# Test: chemical genetic growth profiling, strain panel (AID 1159580);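 further: tested at 20 µM; growth read once vehicle control cultures reached saturation at 30 °C; 1 = growth at the plate median or of vehicle wells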
# Conditions: growth OD
structure (smiles),measurement,setting,value
Cc1cc(O)c2c(c1)Cc1cccc(O)c1C2=O,normalized growth,"S. cerevisiae deletion strains, locus YAL013W, strain DEP1, stronger effect = lower value",0.978 (inactive)
same,normalized growth,"S. cerevisiae deletion strains, locus YBR021W, strain FUR4, stronger effect = lower value",1.09 (inactive)
same,normalized growth,"S. cerevisiae deletion strains, locus YBR229C, strain ROT2, stronger effect = lower value",1.02 (inactive)
same,normalized growth,"S. cerevisiae deletion strains, locus YCL029C, strain bik1, stronger effect = lower value",1.01 (inactive)
same,normalized growth,"S. cerevisiae deletion strains, locus YDL035C, strain GPR1, stronger effect = lower value",0.978 (inactive)
same,normalized growth,"S. cerevisiae deletion strains, locus YDL074C, strain BRE1, stronger effect = lower value",0.832 (inactive)
same,normalized growth,"S. cerevisiae deletion strains, locus YDL101C, strain DUN1, stronger effect = lower value",0.951 (inactive)
same,normalized growth,"S. cerevisiae deletion strains, locus YDL134C, strain PPH21, stronger effect = lower value",0.992 (inactive)
same,normalized growth,"S. cerevisiae deletion strains, locus YDL185W, strain tfp1, stronger effect = lower value",1 (inactive)
same,normalized growth,"S. cerevisiae deletion strains, locus YDL192W, strain arf1, stronger effect = lower value",1.02 (inactive)
same,normalized growth,"S. cerevisiae deletion strains, locus YDR101C, strain arx1, stronger effect = lower value",1.01 (inactive)
same,normalized growth,"S. cerevisiae deletion strains, locus YDR150W, strain NUM1, stronger effect = lower value",1.02 (inactive)
same,normalized growth,"S. cerevisiae deletion strains, locus YDR162C, strain NBP2, stronger effect = lower value",0.905 (inactive)
same,normalized growth,"S. cerevisiae deletion strains, locus YDR318W, strain mcm21, stronger effect = lower value",0.982 (inactive)
same,normalized growth,"S. cerevisiae deletion strains, locus YDR388W, stronger effect = lower value",0.998 (inactive)
same,normalized growth,"S. cerevisiae deletion strains, locus YDR502C, strain sam2, stronger effect = lower value",1 (inactive)
same,normalized growth,"S. cerevisiae deletion strains, locus YEL061C, strain CIN8, stronger effect = lower value",0.848 (active)
same,normalized growth,"S. cerevisiae deletion strains, locus YER110C, stronger effect = lower value",1.01 (inactive)
same,normalized growth,"S. cerevisiae deletion strains, locus YER155C, strain BEM2, stronger effect = lower value",1.02 (inactive)
same,normalized growth,"S. cerevisiae deletion strains, locus YER167W, strain BCK2, stronger effect = lower value",0.941 (inactive)
same,normalized growth,"S. cerevisiae deletion strains, locus YGL078C, strain dbp3, stronger effect = lower value",1.02 (inactive)
same,normalized growth,"S. cerevisiae deletion strains, locus YGL086W, strain mad1, stronger effect = lower value",0.979 (inactive)
same,normalized growth,"S. cerevisiae deletion strains, locus YGL248W, strain PDE1, stronger effect = lower value",0.958 (inactive)
same,normalized growth,"S. cerevisiae deletion strains, locus YGR078C, strain PAC10, stronger effect = lower value",0.979 (inactive)
same,normalized growth,"S. cerevisiae deletion strains, locus YGR135W, strain pre9, stronger effect = lower value",1.02 (inactive)
same,normalized growth,"S. cerevisiae deletion strains, locus YGR229C, strain SMI1, stronger effect = lower value",0.677 (active)
same,normalized growth,"S. cerevisiae deletion strains, locus YGR252W, strain gcn5, stronger effect = lower value",0.914 (inactive)
same,normalized growth,"S. cerevisiae deletion strains, locus YHR030C, strain SLT2, stronger effect = lower value",0.96 (inactive) and 1.05 (inactive)
same,normalized growth,"S. cerevisiae deletion strains, locus YHR079C, strain IRE1 (second series), stronger effect = lower value",1.02 (inactive)
same,normalized growth,"S. cerevisiae deletion strains, locus YHR079C, strain IRE1, stronger effect = lower value",1.04 (inactive)
same,normalized growth,"S. cerevisiae deletion strains, locus YHR094C, strain hxt1, stronger effect = lower value",1.01 (inactive)
same,normalized growth,"S. cerevisiae deletion strains, locus YHR129C, strain ARP1, stronger effect = lower value",0.926 (inactive)
same,normalized growth,"S. cerevisiae deletion strains, locus YHR200W, strain rpn10, stronger effect = lower value",1.05 (inactive)
same,normalized growth,"S. cerevisiae deletion strains, locus YIL066C, strain RNR3, stronger effect = lower value",0.717 (active)
same,normalized growth,"S. cerevisiae deletion strains, locus YIL073C, strain SPO22, stronger effect = lower value",0.898 (inactive)
same,normalized growth,"S. cerevisiae deletion strains, locus YIL125W, strain kgd1, stronger effect = lower value",0.998 (inactive)
same,normalized growth,"S. cerevisiae deletion strains, locus YIR030C, strain dcg1, stronger effect = lower value",1.1 [resistant] (active)
same,normalized growth,"S. cerevisiae deletion strains, locus YJL095W, strain BCK1, stronger effect = lower value",0.573 (active) and 1.05 (inactive)
same,normalized growth,"S. cerevisiae deletion strains, locus YJL134W, strain LCB3, stronger effect = lower value",1.01 (inactive)
same,normalized growth,"S. cerevisiae deletion strains, locus YJL168C, strain set2, stronger effect = lower value",1 (inactive)
same,normalized growth,"S. cerevisiae deletion strains, locus YJL187C, strain SWE1 (second series), stronger effect = lower value",0.742 (active)
same,normalized growth,"S. cerevisiae deletion strains, locus YJR043C, strain POL32, stronger effect = lower value",1.01 (inactive)
same,normalized growth,"S. cerevisiae deletion strains, locus YJR066W, strain TOR1, stronger effect = lower value",0.938 (inactive)
same,normalized growth,"S. cerevisiae deletion strains, locus YJR075W, strain HOC1, stronger effect = lower value",0.971 (inactive)
same,normalized growth,"S. cerevisiae deletion strains, locus YKL009W, strain mrt4, stronger effect = lower value",1.05 (inactive)
same,normalized growth,"S. cerevisiae deletion strains, locus YKL068W, stronger effect = lower value",1.02 (inactive)
same,normalized growth,"S. cerevisiae deletion strains, locus YKL085W, strain MDH1 (second series), stronger effect = lower value",1.03 (inactive)
same,normalized growth,"S. cerevisiae deletion strains, locus YKL085W, strain MDH1, stronger effect = lower value",1.03 (inactive)
same,normalized growth,"S. cerevisiae deletion strains, locus YKL190W, strain CNB1, stronger effect = lower value",0.995 (inactive)
same,normalized growth,"S. cerevisiae deletion strains, locus YKR001C, strain vps1, stronger effect = lower value",0.865 (active)
same,normalized growth,"S. cerevisiae deletion strains, locus YLR039C, strain RIC1, stronger effect = lower value",0.261 (active)
same,normalized growth,"S. cerevisiae deletion strains, locus YLR058C, strain SHM2, stronger effect = lower value",0.922 (inactive)
same,normalized growth,"S. cerevisiae deletion strains, locus YLR102C, strain apc9, stronger effect = lower value",1.05 (inactive)
same,normalized growth,"S. cerevisiae deletion strains, locus YLR113W, strain HOG1, stronger effect = lower value",1.05 (inactive)
same,normalized growth,"S. cerevisiae deletion strains, locus YLR262C, strain YPT6, stronger effect = lower value",0.517 (active)
same,normalized growth,"S. cerevisiae deletion strains, locus YLR268W, strain sec22, stronger effect = lower value",0.93 (inactive)
same,normalized growth,"S. cerevisiae deletion strains, locus YLR330W, strain CHS5, stronger effect = lower value",0.957 (inactive)
same,normalized growth,"S. cerevisiae deletion strains, locus YLR342W, strain FKS1 (second series), stronger effect = lower value",0.918 (inactive)
same,normalized growth,"S. cerevisiae deletion strains, locus YLR371W, strain rom2, stronger effect = lower value",1.02 (inactive)
same,normalized growth,"S. cerevisiae deletion strains, locus YLR418C, strain cdc73, stronger effect = lower value",0.902 (inactive)
same,normalized growth,"S. cerevisiae deletion strains, locus YML016C, strain PPZ1, stronger effect = lower value",0.999 (inactive)
same,normalized growth,"S. cerevisiae deletion strains, locus YML032C, strain rad52, stronger effect = lower value",0.906 (inactive)
same,normalized growth,"S. cerevisiae deletion strains, locus YML124C, strain tub3, stronger effect = lower value",1.03 (inactive)
same,normalized growth,"S. cerevisiae deletion strains, locus YMR078C, strain ctf18, stronger effect = lower value",0.974 (inactive)
same,normalized growth,"S. cerevisiae deletion strains, locus YMR223W, strain ubp8, stronger effect = lower value",1.06 (inactive)
same,normalized growth,"S. cerevisiae deletion strains, locus YMR307W, strain GAS1, stronger effect = lower value",0.874 (inactive)
same,normalized growth,"S. cerevisiae deletion strains, locus YNL067W, strain RPL9B, stronger effect = lower value",0.932 (inactive)
same,normalized growth,"S. cerevisiae deletion strains, locus YNL183C, strain NPR1, stronger effect = lower value",0.967 (inactive)
same,normalized growth,"S. cerevisiae deletion strains, locus YNL233W, strain BNI4, stronger effect = lower value",0.946 (inactive)
same,normalized growth,"S. cerevisiae deletion strains, locus YNL250W, strain rad50, stronger effect = lower value",0.962 (inactive)
same,normalized growth,"S. cerevisiae deletion strains, locus YNL271C, strain bni1, stronger effect = lower value",1.01 (inactive)
same,normalized growth,"S. cerevisiae deletion strains, locus YNL298W, strain CLA4, stronger effect = lower value",0.999 (inactive)
same,normalized growth,"S. cerevisiae deletion strains, locus YNL307C, strain MCK1, stronger effect = lower value",1 (inactive)
same,normalized growth,"S. cerevisiae deletion strains, locus YNL322C, strain KRE1, stronger effect = lower value",0.987 (inactive)
same,normalized growth,"S. cerevisiae deletion strains, locus YNR052C, strain pop2, stronger effect = lower value",0.949 (inactive)
same,normalized growth,"S. cerevisiae deletion strains, locus YOL006C, strain TOP1, stronger effect = lower value",0.261 (active)
same,normalized growth,"S. cerevisiae deletion strains, locus YOL012C, strain htz1",0.675 (inactive)
same,normalized growth,"S. cerevisiae deletion strains, locus YOL147C, strain pex11, stronger effect = lower value",1.05 (inactive)
same,normalized growth,"S. cerevisiae deletion strains, locus YOR061W, strain CKA2, stronger effect = lower value",0.995 (inactive)
same,normalized growth,"S. cerevisiae deletion strains, locus YOR069W, strain VPS5, stronger effect = lower value",0.951 (inactive)
same,normalized growth,"S. cerevisiae deletion strains, locus YOR136W, strain idh2, stronger effect = lower value",1 (inactive)
same,normalized growth,"S. cerevisiae deletion strains, locus YOR144C, strain elg1, stronger effect = lower value",1.06 (inactive)
same,normalized growth,"S. cerevisiae deletion strains, locus YOR184W, strain ser1, stronger effect = lower value",0.984 (inactive)
same,normalized growth,"S. cerevisiae deletion strains, locus YOR231W, strain MKK1, stronger effect = lower value",1.07 (inactive)
same,normalized growth,"S. cerevisiae deletion strains, locus YOR316C, strain cot1, stronger effect = lower value",1.06 (inactive)
same,normalized growth,"S. cerevisiae deletion strains, locus YPL055C, strain LGE1, stronger effect = lower value",0.753 (active)
same,normalized growth,"S. cerevisiae deletion strains, locus YPL241C, strain CIN2, stronger effect = lower value",0.982 (inactive)
same,normalized growth,"S. cerevisiae deletion strains, locus YPL256C, strain CLN2, stronger effect = lower value",1.09 (inactive)
same,normalized growth,"S. cerevisiae deletion strains, locus YPR119W, strain clb2, stronger effect = lower value",1.05 (inactive)
same,normalized growth,"S. cerevisiae deletion strains, locus YPR141C, strain kar3, stronger effect = lower value",1.02 (inactive)
same,normalized growth,"S. cerevisiae deletion strains, locus YPR163C, strain tif3, stronger effect = lower value",0.982 (inactive)
same,normalized growth,"S. cerevisiae deletion strains, locus YPR167C, strain met16, stronger effect = lower value",1.06 (inactive)
same,normalized growth,"S. cerevisiae deletion strains, strain wtn01, stronger effect = lower value",0.997 (inactive)
same,normalized growth,"S. cerevisiae strains, strain wild type, stronger effect = lower value",0.881 (active)
